For nine compounds, Potency and outcome results are on record in PubChem BioAssay (Tox21).

Where “and” joins values, the source holds several entries; their conditions need not be identical. Identical values can stand only once. Inconclusive results are not listed. Calls of active or inactive are those of the source. Unless noted, calls come from the whole dose curve; as a rule, active = well fitted curve in the direction sought with a large enough effect in the repeat runs; inconclusive = weak or mixed curves; inactive = no such curve, though single readings can be large; an effect the other way counts as inactive or inconclusive.

Experiment [1] is described as follows: qHTS assay to identify small molecule antagonists of the thyroid receptor (TR) signaling pathway - cell viability counter screen (AID 743064). Note: nearly all actives have a fitted effect of over 50% in size. Note: potency is the fitted concentration of half-maximal effect. The procedure, abridged:
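Plate GH3.TRE-Luc cells; incubate 4 h at 37 °C; add compound, then T3 to 1 nM final; incubate 23.5 h; add CellTiter-Fluor; incubate 30 min at 37 °C, 5% CO2; read fluorescence.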

Experiment [2] can be described thus: qHTS assay to identify small molecule antagonists of the thyroid receptor (TR) signaling pathway (AID 743065). Note: nearly all actives have a fitted effect of over 55% in size. Note: potency is the fitted concentration of half-maximal effect. The procedure, abridged:
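GH3.TRE-Luc rat pituitary cells carrying two TR response elements driving luciferase were plated for 4 h, given compound plus 1 nM T3 (final), and incubated 23.5 h at 37 C. ONE-Glo luminescence measured reporter inhibition; CellTiter-Fluor fluorescence tracked cytotoxicity.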

For experiment [3], the system named is thyroid hormone receptor (rat, GH3 cells). The experiment in a line: qHTS assay to identify small molecule agonists of the thyroid receptor (TR) signaling pathway (AID 743066; calls by dose curve). For orientation: qHTS replaces the single test concentration by a dilution series.
The target of experiment [4] is Estrogen receptor (Homo sapiens) (UniProt P03372). Briefly: qHTS assay to identify small molecule antagonists of the estrogen receptor alpha (ER-alpha) signaling pathway (AID 743069; active = well fitted curve in the direction sought with a large enough effect in the signal ratio in the repeat runs, not every such curve was filed as active; the % refers to the signal ratio). The procedure, abridged:
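A 17beta-estradiol challenge was applied right after compound transfer to ER-alpha-UAS-bla HEK293 cells previously kept in charcoal-stripped serum. Plates stood 18 hr at 37C and 5% CO2; fluorescence was read following 2 hr FRET substrate loading at room temperature.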

A short description of experiment [5]: qHTS assay to identify small molecule antagonists of the estrogen receptor alpha (ER-alpha) signaling pathway - cell viability counter screen (AID 743074; calls by dose curve;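 note: HEK293 cells carrying ER-alpha-UAS-bla reporter stimulated with 17beta-estradiol; nearly all actives have a fitted effect of over 45% in size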).
For experiment [6], the target named is Estrogen receptor (Homo sapiens) (UniProt P03372). Briefly: qHTS assay to identify small molecule agonists of the estrogen receptor alpha (ER-alpha) signaling pathway (AID 743075; calls by dose curve;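 note: HEK293 GripTite cells with ER-alpha and UAS-driven beta-lactamase reporter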).
Experiment [7] shares this target. Briefly: qHTS assay to identify small molecule agonists of the estrogen receptor alpha (ER-alpha) signaling pathway using the BG1 cell line (AID 743079). Note: nearly all actives have a fitted effect of over 20% in size.
Experiment [8] can be described thus: qHTS assay to identify small molecule antagonists of the estrogen receptor alpha (ER-alpha) signaling pathway using the BG1 cell line (AID 743080; calls by dose curve;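 note: BG1 cells stimulated with 17beta-estradiol alongside compound; series mostly up to about 70 µM; nearly all actives have a fitted effect of over 25% in size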). The procedure, abridged:
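Endogenous full-length ER-alpha in BG1-Luc-4E2 cells drives a stably integrated 4×ERE luciferase gene; compounds were tested against 17beta-estradiol over 21.5 h, with luminescence and multiplexed viability fluorescence recorded.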

Experiment [9] is described as follows: qHTS assay to identify small molecule antagonists of the estrogen receptor alpha (ER-alpha) signaling pathway using the BG1 cell line - cell viability counter screen (AID 743081).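 Note: compound given together with 17beta-estradiol as the ER stimulus; series mostly up to about 70 µM; nearly all actives have a fitted effect of over 45% in size.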
Experiment [10] in a line: qHTS assay to identify aromatase inhibitors - cell viability counter screen (AID 743084).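 Note: cells stimulated with testosterone during compound exposure; nearly all actives have a fitted effect of over 55% in size.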
A short description of experiment [11]: qHTS assay to identify small molecule that activate the aryl hydrocarbon receptor (AhR) signaling pathway - cell viability counter screen (AID 743086).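 Note: HepG2 liver cells carrying the AhR DRE luciferase reporter; series mostly up to about 70 µM; nearly all actives have a fitted effect of over 45% in size.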 The procedure, abridged: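 HepG2-AhR-luc (HG2L7.5c1) cells, 4000/well, were preincubated 5 h at 37C, exposed to compound in qHTS format for 24 hr at 37C, then given CellTiter-Fluor for 30 min; viability was read as fluorescence in the reporter wells.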

Experiment [12] concerns the target Peroxisome proliferator-activated receptor gamma (Homo sapiens) (UniProt P37231). The experiment in a line: qHTS assay to identify small molecule agonists of the peroxisome proliferator-activated receptor gamma (PPARg) signaling pathway (AID 743094; active = well fitted activation curve with a large enough effect in the signal ratio in the repeat runs, not every such curve was filed as active; the % refers to the signal ratio). The procedure, abridged:
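Fluorescence-based beta-lactamase readout in HEK293H PPARg UAS-bla cells after 17 h compound exposure (37C) and 1 h B/G FRET substrate incubation at room temperature.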

Experiment [13] shares this target. Briefly: qHTS assay to identify small molecule antagonists of the peroxisome proliferator-activated receptor gamma (PPARg) signaling pathway (AID 743191; calls by dose curve; note: series mostly up to about 63 µM; nearly all actives have a fitted effect of over 30% in size). The procedure, abridged: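 GeneBLAzer PPARg UAS-bla HEK293H cells carrying a UAS-driven beta-lactamase reporter were plated at 3000 cells/well, preincubated 5 h at 37C, then given compound for 17 h at 37C; LiveBLAzer B/G FRET substrate was read after 1 h at room temperature.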

A short description of experiment [14]: qHTS assay to identify small molecule antagonists of the peroxisome proliferator-activated receptor gamma (PPARg) signaling pathway - cell viability counter screen (AID 743194). Note: nearly all actives have a fitted effect of over 55% in size. The procedure, abridged: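 PPARg-UAS-bla HEK293H cells were plated, rested 5 h at 37 C, then treated with compounds plus rosiglitazone (50 nM final) for 17 h at 37 C; viability was then read by CellTiter-Glo luminescence after 30 min at room temperature.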

The nature of experiment [15]: qHTS assay for small molecule agonists of the antioxidant response element (ARE) signaling pathway (AID 743202; active = well fitted activation curve with a large enough effect in the signal ratio in the repeat runs, not every such curve was filed as active; the % refers to the signal ratio). The procedure, abridged:
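Following a 16 h, 37 C exposure of reporter HepG2 cells (ARE-driven beta-lactamase, 2,000 cells/well) to compounds, FRET substrate was applied for 2 h at room temperature and fluorescence intensity recorded.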

Experiment [16] in a line: qHTS assay for small molecule agonists of the antioxidant response element (ARE) signaling pathway - cell viability counter screen (AID 743203; calls by dose curve; note: nearly all actives have a fitted effect of over 55% in size; note: potency is the fitted concentration of half-maximal effect). The procedure, abridged: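 Parallel cytotoxicity read-out for the ARE-bla screen: HepG2 reporter cells, 16 hrs with compounds, then CellTiter-Glo luminescence.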
Experiment [17] is described as follows: qHTS assay for small molecule activators of the heat shock response signaling pathway - cell viability counter screen (AID 743209). Note: nearly all actives have a fitted effect of over 50% in size. The procedure, abridged: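 To flag cytotoxic compounds, HSE-bla HeLa cells plated at 1500 cells/well were dosed for 5 h at 37 C, followed by the reporter FRET read and then CellTiter-Glo, with luminescence recorded 30 min after reagent addition.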

Experiment [18] is described as follows: qHTS assay for small molecule activators of the heat shock response signaling pathway (AID 743210; active = well fitted activation curve with a large enough effect in the signal ratio in the repeat runs, with a control signal flat, not every such curve was filed as active; the % refers to the signal ratio; note: series mostly up to about 63 µM). The procedure, abridged:
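Heat shock element–beta-lactamase HeLa reporter cells; qHTS with compounds for 5 h at 37 C; detection by FRET substrate fluorescence after 2.5 h at RT.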

A further experiment addresses Aromatase (Homo sapiens) (UniProt P11511). The experiment in a line: qHTS assay to identify aromatase inhibitors (AID 743083).
For experiment [19], the target named is Aryl hydrocarbon receptor (Homo sapiens) (UniProt P35869). Briefly: qHTS assay to identify small molecule that activate the aryl hydrocarbon receptor (AhR) signaling pathway (AID 743085).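 For activation: HG2L7.5c1 human HepG2 liver cells with stably integrated DRE-driven firefly reporter; series mostly up to about 70 µM.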 Note: nearly all actives have a fitted effect of over 15% in size. Note: potency is the fitted concentration of half-maximal effect. The procedure, abridged:
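Steps: seed HepG2-AhR-luc cells; allow 5 h at 37C; pin-transfer test compound or vehicle; incubate 24 h at 37C; add viability dye (30 min, 37C) and read fluorescence; add luciferase substrate (30 min, RT) and read luminescence.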

Sequence of Aromatase (Homo sapiens) (P11511 whole entry, looked up): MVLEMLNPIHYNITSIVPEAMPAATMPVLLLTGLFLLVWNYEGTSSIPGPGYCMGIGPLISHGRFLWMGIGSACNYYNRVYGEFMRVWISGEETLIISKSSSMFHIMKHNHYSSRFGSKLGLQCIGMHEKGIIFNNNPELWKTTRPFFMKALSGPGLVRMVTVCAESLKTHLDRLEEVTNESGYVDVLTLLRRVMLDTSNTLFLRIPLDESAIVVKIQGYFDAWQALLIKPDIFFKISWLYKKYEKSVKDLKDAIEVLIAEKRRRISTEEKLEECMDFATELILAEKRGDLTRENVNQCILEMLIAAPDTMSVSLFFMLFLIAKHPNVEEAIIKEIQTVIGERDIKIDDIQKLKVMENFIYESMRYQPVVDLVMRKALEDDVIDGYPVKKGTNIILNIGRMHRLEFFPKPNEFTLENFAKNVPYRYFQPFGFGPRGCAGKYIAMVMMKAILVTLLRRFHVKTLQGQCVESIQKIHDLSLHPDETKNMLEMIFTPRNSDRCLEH
Sequence of Estrogen receptor (Homo sapiens) (P03372 whole entry, looked up): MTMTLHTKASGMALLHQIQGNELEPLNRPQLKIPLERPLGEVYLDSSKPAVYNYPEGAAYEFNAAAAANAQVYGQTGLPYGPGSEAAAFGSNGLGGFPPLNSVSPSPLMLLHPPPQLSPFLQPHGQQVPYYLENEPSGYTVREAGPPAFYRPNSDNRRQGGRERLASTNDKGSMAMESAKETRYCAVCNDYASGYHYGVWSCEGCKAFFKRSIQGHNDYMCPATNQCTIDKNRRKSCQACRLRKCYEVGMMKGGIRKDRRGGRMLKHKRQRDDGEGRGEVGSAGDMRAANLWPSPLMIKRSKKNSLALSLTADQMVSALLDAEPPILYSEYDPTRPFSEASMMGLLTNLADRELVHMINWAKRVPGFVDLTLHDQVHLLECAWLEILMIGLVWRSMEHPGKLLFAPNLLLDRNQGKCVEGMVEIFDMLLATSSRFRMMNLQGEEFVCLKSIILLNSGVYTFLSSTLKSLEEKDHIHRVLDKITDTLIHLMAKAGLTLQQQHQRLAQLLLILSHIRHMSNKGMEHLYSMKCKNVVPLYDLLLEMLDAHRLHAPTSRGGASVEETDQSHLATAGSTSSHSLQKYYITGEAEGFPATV
Sequence of Peroxisome proliferator-activated receptor gamma (Homo sapiens) (P37231 whole entry, looked up): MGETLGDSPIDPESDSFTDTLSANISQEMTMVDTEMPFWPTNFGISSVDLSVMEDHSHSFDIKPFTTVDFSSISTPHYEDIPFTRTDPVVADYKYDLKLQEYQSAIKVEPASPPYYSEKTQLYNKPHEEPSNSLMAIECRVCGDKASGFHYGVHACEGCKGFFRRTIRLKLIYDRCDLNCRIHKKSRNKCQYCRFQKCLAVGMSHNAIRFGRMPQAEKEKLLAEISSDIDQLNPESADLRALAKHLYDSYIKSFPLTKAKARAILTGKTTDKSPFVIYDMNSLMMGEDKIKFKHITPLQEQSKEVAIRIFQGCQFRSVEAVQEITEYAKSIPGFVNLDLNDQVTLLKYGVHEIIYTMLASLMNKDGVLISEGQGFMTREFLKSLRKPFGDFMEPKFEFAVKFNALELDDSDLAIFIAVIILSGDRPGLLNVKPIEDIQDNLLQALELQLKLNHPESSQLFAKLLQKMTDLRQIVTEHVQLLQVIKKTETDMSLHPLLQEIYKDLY
Sequence of Aryl hydrocarbon receptor (Homo sapiens) (P35869 whole entry, looked up): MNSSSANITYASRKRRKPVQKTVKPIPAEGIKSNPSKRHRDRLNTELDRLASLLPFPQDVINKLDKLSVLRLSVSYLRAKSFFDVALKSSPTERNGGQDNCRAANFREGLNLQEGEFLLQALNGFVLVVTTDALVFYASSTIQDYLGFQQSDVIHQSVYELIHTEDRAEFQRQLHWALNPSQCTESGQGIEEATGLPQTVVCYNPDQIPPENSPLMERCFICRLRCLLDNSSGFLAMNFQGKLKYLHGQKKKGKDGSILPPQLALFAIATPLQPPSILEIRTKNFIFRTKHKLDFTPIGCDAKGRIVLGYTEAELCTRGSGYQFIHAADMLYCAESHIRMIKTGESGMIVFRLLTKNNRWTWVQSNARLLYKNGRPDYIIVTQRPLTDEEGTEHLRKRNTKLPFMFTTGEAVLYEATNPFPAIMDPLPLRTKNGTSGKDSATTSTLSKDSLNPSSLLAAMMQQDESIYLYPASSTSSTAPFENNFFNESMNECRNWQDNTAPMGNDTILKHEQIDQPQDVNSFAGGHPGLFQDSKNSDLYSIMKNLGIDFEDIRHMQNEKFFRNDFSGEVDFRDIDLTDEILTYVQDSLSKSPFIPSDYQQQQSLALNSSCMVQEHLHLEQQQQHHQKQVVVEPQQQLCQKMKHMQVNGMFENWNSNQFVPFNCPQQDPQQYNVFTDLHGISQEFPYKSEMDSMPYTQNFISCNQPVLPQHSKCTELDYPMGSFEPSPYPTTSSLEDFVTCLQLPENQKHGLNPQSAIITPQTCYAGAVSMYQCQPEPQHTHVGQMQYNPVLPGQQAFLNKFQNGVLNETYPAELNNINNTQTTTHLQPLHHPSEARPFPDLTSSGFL

Consider `CC(CCl)OC(C)CCl` (configuration not stated), for which the Potency result in experiment [1], in [2], in [4], in experiment [6], in [7] and in [8] was “inactive” in each case. Further, the Potency entry in [9], in experiment [10], in [11], in experiment [12], in [13] and in [14] was “inactive” in each case. The Potency result in experiment [15] and in experiment [16] was “inactive” each time. The outcome in [3], in experiment [5], in experiment [17] and in [18] was inactive.

`CC(=O)c1cccnc1`: the Potency entry in experiment [1], in experiment [2], in experiment [4], in [6], in experiment [7] and in experiment [8] was “inactive” each time. In addition, the Potency result (in experiment [9]; with Aromatase (Homo sapiens); in experiment [10]; in experiment [11]; in [12]; in experiment [16]) was “inactive” each time. In addition, the compound was classed as inactive in experiment [3], in experiment [5] and in [17].

For `CCC1=C(C)CN(C(=O)NCCc2ccc(S(=O)(=O)NC(=O)NC3CCC(C)CC3)cc2)C1=O` (configuration not stated), the Potency entry in experiment [1], in experiment [2], in experiment [4], in experiment [6], in experiment [7] and in experiment [8] was “inactive” in each case. Besides, the Potency entry (in [9]; with Aromatase (Homo sapiens); in [10]; in [19]; in experiment [11]; in experiment [14]) was “inactive” in each case. For the same compound, in experiment [16], the Potency result is “inactive”. The result in experiment [3], in experiment [5], in experiment [17] and in experiment [18] was inactive.

With `CCCCCCCCOCCCN`, the Potency is 13.7 µM (active) in [1], 21.7 µM (active) in [2] and 54.5 µM (active) in experiment [16]. The result in [3], in experiment [5] and in experiment [17] was inactive. The Potency result (in [6]; in [8]; in experiment [9]; with Aromatase (Homo sapiens); in [10]; in experiment [19]) was “inactive” throughout. The Potency result in [11] was “inactive”.

As for `CCCCCCCCCCCCCCCCC(=O)O`, the Potency result (in experiment [1]; in [2]; in experiment [9]; with Aromatase (Homo sapiens); in experiment [10]; in experiment [19]) was “inactive” throughout. In addition, the Potency result in experiment [11], in experiment [12], in experiment [13], in [14], in experiment [15] and in experiment [16] was “inactive” throughout. Besides, the compound was called inactive in experiment [3], in experiment [5], in experiment [17] and in experiment [18].

For the compound `CCCCCCCCC(=O)OCC(C)OC(=O)CCCCCCCC` (configuration not stated), the Potency entry (in experiment [1]; in [2]; in experiment [9]; in the experiment with Aromatase (Homo sapiens); in experiment [10]; in experiment [19]) was “inactive” in each case. For the same compound, the Potency entry in [11], in experiment [12], in [14] and in [16] was “inactive” in each case. Further, the call in experiment [3], in experiment [5] and in experiment [17] was inactive.

As to `CCCCOc1ccc(N)cc1`, the Potency result (in [1]; in [2]; in [4]; in experiment [6]; in [9]; with Aromatase (Homo sapiens)) was “inactive” in each case. In addition, the Potency entry in experiment [10], in [19], in experiment [11], in experiment [12], in [14] and in experiment [15] was “inactive” throughout. For the same compound, the Potency result in experiment [16] is “inactive”. In addition, the outcome in experiment [3], in experiment [5] and in experiment [18] was inactive.

Regarding `O=C1c2ccccc2C(=O)C1c1ccc2ccccc2n1`, the Potency result (in experiment [1]; in experiment [2]; in experiment [4]; in [6]; with Aromatase (Homo sapiens); in [10]) was “inactive” in each case. In addition, the Potency result in [11], in experiment [12], in experiment [13], in [14] and in experiment [16] was “inactive” in each case. Besides, the compound was called inactive in [3], in experiment [5] and in experiment [17]. In experiment [19], the Potency is 10.8 µM (active).

As to `Nc1nc(Cl)nc2c1ncn2[C@H]1C[C@H](O)[C@@H](CO)O1`, the Potency in experiment [1] was 422 nM (active) and 136 nM (active); in experiment [2], 298 nM (active) and 48.2 nM (active). Moreover, the call in experiment [3], in experiment [5], in experiment [17] and in experiment [18] was inactive. Further, the Potency entry (in experiment [9]; in the experiment with Aromatase (Homo sapiens); in experiment [10]; in experiment [19]; in experiment [11]; in experiment [14]) was “inactive” each time. Moreover, the Potency result in experiment [15] and in experiment [16] was “inactive” each time.
